Laboratory results: publication PMC4336329 (PLoS ONE, 2015)
The whole screen tested about 310,000 compounds, of which about 14,000 (4.5%) showed an effect of 50% or more. Effects have a minus sign here. Only a selection was taken, and strong results are over-represented in it overall.

target: human ether-à-go-go-related gene (hERG) potassium channel (human, UniProt Q12809); experiment: primary screen, population patch clamp on CHO cells stably expressing hERG; higher = less effect of the substance
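Also: peak tail current of the secondary pulse compared with the same well before compound.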

human ether-à-go-go-related gene (hERG) potassium channel, sequence (Q12809 whole entry, looked up): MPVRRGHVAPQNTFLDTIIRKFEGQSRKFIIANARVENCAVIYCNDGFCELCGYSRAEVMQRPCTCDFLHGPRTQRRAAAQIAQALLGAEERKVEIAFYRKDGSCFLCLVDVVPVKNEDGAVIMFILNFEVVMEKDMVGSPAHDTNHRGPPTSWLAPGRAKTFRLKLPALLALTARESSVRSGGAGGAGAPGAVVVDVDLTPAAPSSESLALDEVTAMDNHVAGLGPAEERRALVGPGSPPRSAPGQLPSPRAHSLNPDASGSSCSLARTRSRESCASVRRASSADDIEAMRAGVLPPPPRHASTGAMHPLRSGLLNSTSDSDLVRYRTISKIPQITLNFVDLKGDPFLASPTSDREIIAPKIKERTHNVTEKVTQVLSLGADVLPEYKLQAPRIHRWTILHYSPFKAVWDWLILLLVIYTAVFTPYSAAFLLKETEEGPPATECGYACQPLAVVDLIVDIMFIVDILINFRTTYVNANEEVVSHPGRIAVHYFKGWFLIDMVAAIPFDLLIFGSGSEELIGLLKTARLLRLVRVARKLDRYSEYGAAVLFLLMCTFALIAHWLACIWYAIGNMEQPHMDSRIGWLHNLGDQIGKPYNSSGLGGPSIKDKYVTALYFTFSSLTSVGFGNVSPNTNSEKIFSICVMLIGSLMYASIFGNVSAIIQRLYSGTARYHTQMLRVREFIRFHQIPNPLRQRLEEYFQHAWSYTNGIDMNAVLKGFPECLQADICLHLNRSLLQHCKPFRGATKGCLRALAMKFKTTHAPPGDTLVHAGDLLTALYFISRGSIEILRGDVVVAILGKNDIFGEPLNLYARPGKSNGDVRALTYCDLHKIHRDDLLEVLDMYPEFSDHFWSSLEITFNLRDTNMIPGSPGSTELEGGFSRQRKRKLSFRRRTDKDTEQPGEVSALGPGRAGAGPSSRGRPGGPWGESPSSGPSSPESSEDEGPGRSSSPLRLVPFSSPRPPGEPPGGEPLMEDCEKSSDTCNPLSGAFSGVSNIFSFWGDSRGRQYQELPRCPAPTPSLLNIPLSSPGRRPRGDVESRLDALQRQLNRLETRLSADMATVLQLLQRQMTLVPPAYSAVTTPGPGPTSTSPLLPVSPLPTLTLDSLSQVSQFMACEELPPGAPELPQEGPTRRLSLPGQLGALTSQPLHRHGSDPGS

SMILES | hERG current change (%, negative = inhibition) at 10uM
Cc1ccc(C(=O)c2ccc(N3CCOCC3)c(F)c2)cc1 | -22%
COc1ccc(N2CCN(C(=O)CSc3nnc4n3C(C)(C)Cc3ccccc3-4)CC2)cc1 | -23.8%
Cc1ccc2c(c1)N(C(=O)CCC(=O)NCCN1CCOCC1)CCO2 | -5.63%
Cc1cc(C)cc(-n2ncc3c2CCCC3NC(=O)c2cc(C)[nH]n2)c1 (stereo not drawn) | -67.5%
O=C(COC(=O)C1(c2ccc(F)cc2)CCCC1)NC1CC1 | 0.676%
COc1ccc(NC(=O)N2CCC(C(=O)c3ccc(F)cc3)CC2)cc1 | -18.6%
COc1c(C)cc(Br)cc1C(=O)Nc1ccc(Cc2ccncc2)cc1 | -3.5%
CCC(=NCCN1CCOCC1)c1c(O)n(C2CCCCC2)c(=O)[nH]c1=O | -6.76%
O=C(O)CCc1ccc(-c2cccs2)n1NC(=O)c1cccs1 | 22.3%
CCOC(=O)c1c(NC(=O)CSc2nnnn2-c2ccccc2)sc2c1CCC(C)C2 (stereo not drawn) | -5.66%
O=C(COC(=O)CSc1ccc([N+](=O)[O-])cc1)NCC1CCCO1 (stereo not drawn) | 12.3%
Cc1ccccc1C(=O)Nc1ccnn1C1CCN(CCCc2ccccc2)CC1 | -78.4%
CC(=O)c1ccc(/C=C/c2nc3ccccc3n2C)o1 | -5.96%
O=C(c1cccs1)c1coc2ccc(O)c(CN3CCOCC3)c12 | -69.1%
CC1CCCC(N2CCN(C(=O)c3cccc(F)c3)CC2)C1.O=C(O)C(=O)O (stereo not drawn) | -6.93%
COC(=O)c1cc(-c2ccc(OC)c(OC)c2)c2c(=O)[nH]c(=O)n(C)c2n1 | 21.3%
Cn1c(=O)[nH]c(=O)c2c1nc(SCCN1CCOCC1)n2CCCc1ccccc1 | -46.9%
COC(=O)C1=C(c2c(C)noc2C)C[C@@H]2CC[C@H]1N2C(=O)N1CCCCC1 | 17.1%
C=CCn1c(SCC(=O)NC2CCCCC2)nnc1-c1ccc(OC)cc1 | -12%
FC(F)Sc1ccc(-n2cc(-c3ccccc3)[n+]3c2CCC3)cc1.[Br-] | -77.9%
COc1ccc(/C=N/n2cnc3c(sc(=S)n3-c3ccccc3)c2=O)cc1 | 13.4%
CN1CCC(=O)N([C@H](CC#N)c2ccccc2)CC1 | 16.2%
COc1ccc(CNC(=O)CCS(=O)(=O)c2ccc(Br)cc2)cc1 | 7.33%
O=C(c1ccc(-c2cccc(C(F)(F)F)c2)o1)N1CCCCCCC1 | -3.68%
